Source: article PMC7862700, “An all-to-all approach to the identification of sequence-specific readers for epigenetic DNA modifications on cytosine”

Assays:
Assay in all cases: DAPPL (digital affinity profiling via proximity ligation, sequencing); 10 mM Tris-HCl pH 7.5, 50 mM NaCl, 1 mM DTT, 4% glycerol, room temperature, 30 min; GST-TFs on glutathione beads, 16-mer random dsDNA library, 0.1% formaldehyde crosslink after washing; high values mean tight binding
[1] = target: T1, FLI1 (Homo sapiens, UniProt Q01543 1-452); conditions: protein: recombinant; tags: N-terminal GST; dsDNA, one strand shown
T1 sequence: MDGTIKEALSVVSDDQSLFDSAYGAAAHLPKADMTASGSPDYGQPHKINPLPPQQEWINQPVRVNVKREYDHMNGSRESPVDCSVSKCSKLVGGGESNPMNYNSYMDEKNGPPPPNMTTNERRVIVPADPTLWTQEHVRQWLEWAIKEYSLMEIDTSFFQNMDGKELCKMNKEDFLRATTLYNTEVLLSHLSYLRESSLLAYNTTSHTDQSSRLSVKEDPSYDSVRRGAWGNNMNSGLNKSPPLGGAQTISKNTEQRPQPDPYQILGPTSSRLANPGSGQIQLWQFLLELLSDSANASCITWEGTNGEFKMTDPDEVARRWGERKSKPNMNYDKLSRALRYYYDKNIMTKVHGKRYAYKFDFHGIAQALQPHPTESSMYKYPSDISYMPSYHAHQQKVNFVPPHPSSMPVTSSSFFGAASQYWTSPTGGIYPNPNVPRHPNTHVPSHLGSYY
How it was run: (§1)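 Pools of DNA-barcoded human transcription factors, expressed in yeast as GST fusions on glutathione beads and combined with a tag-only sample, were incubated with 200 nmole of a 16-mer random double-stranded DNA library. Incubation took 30 min at room temperature in Tris/NaCl/DTT/glycerol buffer and was followed by washing, 0.1% formaldehyde crosslinking, proximity ligation (BsaI/T4 ligase, 1 h, 37 °C), PCR amplification and sequencing on an Illumina NextSeq500. Binding signal is the ratio of a hexamer's read frequency for a factor to its frequency for the tag-only sample.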

[2] = target: T2, ELK1 (Homo sapiens, UniProt P19419 1-428); conditions: protein: recombinant; tags: N-terminal GST; dsDNA, one strand shown
T2 sequence: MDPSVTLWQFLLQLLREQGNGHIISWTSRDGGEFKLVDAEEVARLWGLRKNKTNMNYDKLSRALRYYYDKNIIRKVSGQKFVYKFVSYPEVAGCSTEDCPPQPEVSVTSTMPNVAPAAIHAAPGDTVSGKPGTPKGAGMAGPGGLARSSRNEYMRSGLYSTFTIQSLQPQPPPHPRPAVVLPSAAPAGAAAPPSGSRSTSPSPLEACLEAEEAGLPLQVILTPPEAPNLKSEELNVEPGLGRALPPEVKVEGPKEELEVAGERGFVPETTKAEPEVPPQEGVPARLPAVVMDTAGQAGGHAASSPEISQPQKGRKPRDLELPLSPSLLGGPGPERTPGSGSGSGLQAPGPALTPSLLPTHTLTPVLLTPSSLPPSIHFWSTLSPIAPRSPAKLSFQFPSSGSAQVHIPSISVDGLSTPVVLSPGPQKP
How it was run: as §1

[3] = target: T3, GABPA (Homo sapiens, UniProt Q06546 1-454); conditions: protein: recombinant; tags: N-terminal GST; dsDNA, one strand shown
T3 sequence: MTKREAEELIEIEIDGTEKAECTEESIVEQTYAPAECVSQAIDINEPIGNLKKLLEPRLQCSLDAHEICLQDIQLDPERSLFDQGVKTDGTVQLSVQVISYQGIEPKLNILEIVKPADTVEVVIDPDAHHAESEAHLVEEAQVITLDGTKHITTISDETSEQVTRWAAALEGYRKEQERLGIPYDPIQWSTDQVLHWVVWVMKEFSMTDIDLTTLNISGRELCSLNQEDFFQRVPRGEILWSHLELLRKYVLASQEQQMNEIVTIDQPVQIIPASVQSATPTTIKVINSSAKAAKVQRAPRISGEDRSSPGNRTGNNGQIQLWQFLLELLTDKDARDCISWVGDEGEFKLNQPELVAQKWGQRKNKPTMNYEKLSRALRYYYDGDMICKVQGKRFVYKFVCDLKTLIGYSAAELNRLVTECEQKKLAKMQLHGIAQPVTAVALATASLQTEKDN
How it was run: as §1

[4] = target: T4, ERG (Homo sapiens, UniProt P11308 1-479); conditions: protein: recombinant; tags: N-terminal GST; dsDNA, one strand shown
T4 sequence: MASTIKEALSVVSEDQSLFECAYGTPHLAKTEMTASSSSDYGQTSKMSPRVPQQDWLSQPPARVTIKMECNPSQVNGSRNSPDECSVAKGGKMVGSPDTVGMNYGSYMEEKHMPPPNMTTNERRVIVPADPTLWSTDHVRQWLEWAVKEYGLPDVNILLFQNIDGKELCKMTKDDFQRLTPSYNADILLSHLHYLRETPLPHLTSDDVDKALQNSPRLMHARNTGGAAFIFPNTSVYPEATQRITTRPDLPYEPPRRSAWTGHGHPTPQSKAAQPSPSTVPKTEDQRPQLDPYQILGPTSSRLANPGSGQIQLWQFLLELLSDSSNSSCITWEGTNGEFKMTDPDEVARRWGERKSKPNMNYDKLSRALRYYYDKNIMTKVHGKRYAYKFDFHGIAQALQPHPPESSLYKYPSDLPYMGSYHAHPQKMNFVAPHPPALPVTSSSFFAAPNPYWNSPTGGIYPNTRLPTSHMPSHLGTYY
How it was run: as §1

[5] = target: ELF1 (Homo sapiens, UniProt P32519 1-619); conditions: protein: recombinant; tags: N-terminal GST; dsDNA, one strand shown
How it was run: as §1

[6] = target: T5, EHF (Homo sapiens, UniProt Q9NZC4 1-300); conditions: protein: recombinant; tags: N-terminal GST; dsDNA, one strand shown
T5 sequence: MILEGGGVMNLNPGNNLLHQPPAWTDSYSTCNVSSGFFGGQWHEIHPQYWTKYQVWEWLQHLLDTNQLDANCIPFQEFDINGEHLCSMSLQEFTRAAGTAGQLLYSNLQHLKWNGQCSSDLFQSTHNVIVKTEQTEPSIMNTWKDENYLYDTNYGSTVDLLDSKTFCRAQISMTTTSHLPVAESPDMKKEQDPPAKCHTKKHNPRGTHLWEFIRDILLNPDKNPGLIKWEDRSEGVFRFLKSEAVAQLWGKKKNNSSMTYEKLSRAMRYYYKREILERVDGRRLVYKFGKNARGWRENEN
How it was run: as §1

[7] = target: SPI1 (Homo sapiens, UniProt P17947 1-270); conditions: protein: recombinant; tags: N-terminal GST; dsDNA, one strand shown
How it was run: as §1

[8] = target: SPIB (Homo sapiens, UniProt Q01892 1-262); conditions: protein: recombinant; tags: N-terminal GST; dsDNA, one strand shown
How it was run: as §1

[9] = target: T6, ELK3 (Homo sapiens, UniProt P41970 1-407); conditions: protein: recombinant; tags: N-terminal GST; dsDNA, one strand shown
T6 sequence: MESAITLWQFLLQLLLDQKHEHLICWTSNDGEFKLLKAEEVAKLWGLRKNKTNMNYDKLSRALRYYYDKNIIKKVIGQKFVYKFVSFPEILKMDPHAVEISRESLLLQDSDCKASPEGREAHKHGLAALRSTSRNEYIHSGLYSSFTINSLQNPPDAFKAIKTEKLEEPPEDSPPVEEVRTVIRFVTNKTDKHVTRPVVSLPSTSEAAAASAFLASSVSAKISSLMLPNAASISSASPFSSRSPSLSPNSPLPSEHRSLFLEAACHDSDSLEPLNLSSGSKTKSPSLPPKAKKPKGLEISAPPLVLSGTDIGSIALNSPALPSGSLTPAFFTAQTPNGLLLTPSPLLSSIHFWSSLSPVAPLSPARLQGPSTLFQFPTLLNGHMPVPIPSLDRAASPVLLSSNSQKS
How it was run: as §1

[10] = target: T7, FEV (Homo sapiens, UniProt Q99581 1-238); conditions: protein: recombinant; tags: N-terminal GST; dsDNA, one strand shown
T7 sequence: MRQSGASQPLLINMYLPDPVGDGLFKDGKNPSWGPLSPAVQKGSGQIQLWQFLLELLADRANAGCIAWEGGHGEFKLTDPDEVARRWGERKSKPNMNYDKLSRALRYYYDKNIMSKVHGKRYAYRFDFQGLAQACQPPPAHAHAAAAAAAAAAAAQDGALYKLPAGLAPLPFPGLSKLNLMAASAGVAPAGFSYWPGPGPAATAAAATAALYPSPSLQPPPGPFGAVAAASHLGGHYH
How it was run: as §1

[11] = target: ETV5 (Homo sapiens, UniProt P41161 1-510); conditions: protein: recombinant; tags: N-terminal GST; dsDNA, one strand shown
How it was run: as §1

[12] = target: HSF1 (Homo sapiens, UniProt Q00613 1-529); conditions: protein: recombinant; tags: N-terminal GST; chain copies: 3; dsDNA, one strand shown
How it was run: as §1

[13] = target: T8, SPIC (Homo sapiens, UniProt Q8N5J4 1-248); conditions: protein: recombinant; tags: N-terminal GST; dsDNA, one strand shown
T8 sequence: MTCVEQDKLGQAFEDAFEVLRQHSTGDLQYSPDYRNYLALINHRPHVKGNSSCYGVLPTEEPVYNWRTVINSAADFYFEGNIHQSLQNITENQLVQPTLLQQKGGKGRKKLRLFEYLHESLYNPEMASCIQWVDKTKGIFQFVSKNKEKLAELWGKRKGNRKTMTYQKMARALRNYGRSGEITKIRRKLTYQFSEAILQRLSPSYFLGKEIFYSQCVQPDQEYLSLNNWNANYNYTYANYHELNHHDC
How it was run: as §1

[14] = target: ELF4 (Homo sapiens, UniProt Q99607 1-663); conditions: protein: recombinant; tags: N-terminal GST; dsDNA, one strand shown
How it was run: as §1

[15] = target: T9, ELK4 (Homo sapiens, UniProt P28324-2 1-405); conditions: protein: recombinant; tags: N-terminal GST; dsDNA, one strand shown
T9 sequence: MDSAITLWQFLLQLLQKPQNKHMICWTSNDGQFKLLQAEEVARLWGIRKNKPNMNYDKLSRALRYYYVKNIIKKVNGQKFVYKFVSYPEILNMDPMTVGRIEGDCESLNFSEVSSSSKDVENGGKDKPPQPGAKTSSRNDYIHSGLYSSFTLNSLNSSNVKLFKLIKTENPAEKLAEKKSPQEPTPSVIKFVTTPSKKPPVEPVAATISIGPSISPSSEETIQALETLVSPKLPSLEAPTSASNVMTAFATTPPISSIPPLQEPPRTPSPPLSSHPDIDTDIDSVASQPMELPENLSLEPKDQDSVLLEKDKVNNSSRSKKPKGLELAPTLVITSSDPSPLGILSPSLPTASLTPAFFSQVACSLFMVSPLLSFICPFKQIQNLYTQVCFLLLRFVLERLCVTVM
How it was run: as §1

[16] = target: T10, ETV2 (Homo sapiens, UniProt O00321 1-342); conditions: protein: recombinant; tags: N-terminal GST; dsDNA, one strand shown
T10 sequence: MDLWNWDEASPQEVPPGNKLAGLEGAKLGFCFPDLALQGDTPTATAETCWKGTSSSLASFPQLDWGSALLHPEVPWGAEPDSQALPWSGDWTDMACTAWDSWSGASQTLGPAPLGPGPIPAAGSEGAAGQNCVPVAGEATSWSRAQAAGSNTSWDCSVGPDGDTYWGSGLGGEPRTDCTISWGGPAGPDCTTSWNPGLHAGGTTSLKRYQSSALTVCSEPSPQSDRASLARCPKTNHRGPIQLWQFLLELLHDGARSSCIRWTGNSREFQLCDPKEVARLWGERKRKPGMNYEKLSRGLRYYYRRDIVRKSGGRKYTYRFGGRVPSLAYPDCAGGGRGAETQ
How it was run: as §1

[17] = target: T11, ELF3 (Homo sapiens, UniProt P78545 1-371); conditions: protein: recombinant; tags: N-terminal GST; dsDNA, one strand shown
T11 sequence: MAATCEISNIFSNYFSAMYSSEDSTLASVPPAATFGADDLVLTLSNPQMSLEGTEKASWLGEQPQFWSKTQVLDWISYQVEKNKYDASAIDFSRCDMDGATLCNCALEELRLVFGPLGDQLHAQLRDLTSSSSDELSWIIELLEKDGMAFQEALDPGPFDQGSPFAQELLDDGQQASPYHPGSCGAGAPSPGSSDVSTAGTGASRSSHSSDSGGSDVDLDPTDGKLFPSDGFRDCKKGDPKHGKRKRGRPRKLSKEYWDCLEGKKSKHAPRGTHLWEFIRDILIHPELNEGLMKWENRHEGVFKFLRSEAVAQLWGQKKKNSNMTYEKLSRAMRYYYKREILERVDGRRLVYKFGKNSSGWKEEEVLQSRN
How it was run: as §1

[18] = target: CRX (Homo sapiens, UniProt O43186 1-299); conditions: protein: recombinant; tags: N-terminal GST; dsDNA, one strand shown
How it was run: as §1

[19] = target: ETV1 (Homo sapiens, UniProt P50549 1-477); conditions: protein: recombinant; tags: N-terminal GST; dsDNA, one strand shown
How it was run: as §1

Chain of ELF1 (P32519 whole entry): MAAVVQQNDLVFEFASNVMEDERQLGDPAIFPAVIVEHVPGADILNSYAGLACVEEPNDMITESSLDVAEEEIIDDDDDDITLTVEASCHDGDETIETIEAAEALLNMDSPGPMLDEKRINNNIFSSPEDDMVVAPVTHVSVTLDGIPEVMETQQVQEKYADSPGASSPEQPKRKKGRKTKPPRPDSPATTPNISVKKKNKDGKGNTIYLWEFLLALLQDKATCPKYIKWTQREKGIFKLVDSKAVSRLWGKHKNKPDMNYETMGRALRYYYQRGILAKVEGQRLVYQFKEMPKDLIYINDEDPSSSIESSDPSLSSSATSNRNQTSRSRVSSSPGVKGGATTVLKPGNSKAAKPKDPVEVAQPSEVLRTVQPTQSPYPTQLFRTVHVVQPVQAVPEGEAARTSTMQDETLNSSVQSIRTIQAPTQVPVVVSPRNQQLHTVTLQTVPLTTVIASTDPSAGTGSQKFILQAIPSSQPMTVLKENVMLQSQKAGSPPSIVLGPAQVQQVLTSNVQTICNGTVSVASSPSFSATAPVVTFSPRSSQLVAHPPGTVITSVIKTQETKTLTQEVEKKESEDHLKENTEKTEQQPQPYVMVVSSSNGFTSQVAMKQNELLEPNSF
Chain of HSF1 (Q00613 whole entry): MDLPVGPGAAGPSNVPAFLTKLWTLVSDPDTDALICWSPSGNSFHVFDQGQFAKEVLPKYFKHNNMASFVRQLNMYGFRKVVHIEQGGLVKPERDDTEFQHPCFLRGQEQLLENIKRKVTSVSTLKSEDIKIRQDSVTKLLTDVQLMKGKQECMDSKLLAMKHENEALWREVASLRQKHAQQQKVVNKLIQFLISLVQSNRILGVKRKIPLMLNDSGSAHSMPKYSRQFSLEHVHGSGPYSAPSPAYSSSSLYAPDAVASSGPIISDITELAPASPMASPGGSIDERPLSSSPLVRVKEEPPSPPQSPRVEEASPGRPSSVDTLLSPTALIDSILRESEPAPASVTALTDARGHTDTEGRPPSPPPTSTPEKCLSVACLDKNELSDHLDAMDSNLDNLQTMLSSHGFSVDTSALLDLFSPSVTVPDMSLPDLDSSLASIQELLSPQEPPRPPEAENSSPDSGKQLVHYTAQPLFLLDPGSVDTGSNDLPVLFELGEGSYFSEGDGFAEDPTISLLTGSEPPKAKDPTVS
Chain of ELF4 (Q99607 whole entry): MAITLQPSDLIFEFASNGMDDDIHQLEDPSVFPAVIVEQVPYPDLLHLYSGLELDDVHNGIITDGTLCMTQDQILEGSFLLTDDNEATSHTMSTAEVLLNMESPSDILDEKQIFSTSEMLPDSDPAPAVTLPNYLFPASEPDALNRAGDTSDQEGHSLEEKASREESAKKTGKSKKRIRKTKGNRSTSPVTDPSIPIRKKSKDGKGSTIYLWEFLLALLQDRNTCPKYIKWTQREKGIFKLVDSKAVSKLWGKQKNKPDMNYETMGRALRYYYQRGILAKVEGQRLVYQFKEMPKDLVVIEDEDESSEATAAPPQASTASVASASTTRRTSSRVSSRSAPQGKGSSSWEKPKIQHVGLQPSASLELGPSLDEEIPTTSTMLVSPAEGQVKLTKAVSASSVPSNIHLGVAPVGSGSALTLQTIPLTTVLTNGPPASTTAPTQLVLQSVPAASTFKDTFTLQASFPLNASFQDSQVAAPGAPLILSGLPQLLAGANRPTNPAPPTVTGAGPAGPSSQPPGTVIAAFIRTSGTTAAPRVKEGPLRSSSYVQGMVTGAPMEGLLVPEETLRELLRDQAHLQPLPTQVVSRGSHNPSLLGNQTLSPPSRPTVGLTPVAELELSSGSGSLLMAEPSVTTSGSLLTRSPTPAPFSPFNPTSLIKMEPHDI
Chain of ETV1 (P50549 whole entry): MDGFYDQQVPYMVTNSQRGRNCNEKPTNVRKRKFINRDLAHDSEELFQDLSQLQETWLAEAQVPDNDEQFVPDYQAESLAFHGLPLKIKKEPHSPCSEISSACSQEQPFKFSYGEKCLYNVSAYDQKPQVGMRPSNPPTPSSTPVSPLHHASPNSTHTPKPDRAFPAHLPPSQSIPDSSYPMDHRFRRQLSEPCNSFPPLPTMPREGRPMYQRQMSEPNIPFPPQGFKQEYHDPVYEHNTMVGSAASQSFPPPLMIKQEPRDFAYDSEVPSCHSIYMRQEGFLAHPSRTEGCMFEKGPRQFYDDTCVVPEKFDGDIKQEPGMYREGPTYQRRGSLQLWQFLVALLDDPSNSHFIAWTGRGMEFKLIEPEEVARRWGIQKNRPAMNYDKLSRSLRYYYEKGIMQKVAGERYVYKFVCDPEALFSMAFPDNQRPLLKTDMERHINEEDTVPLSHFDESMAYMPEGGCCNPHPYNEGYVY
Chain of ETV5 (P41161 whole entry): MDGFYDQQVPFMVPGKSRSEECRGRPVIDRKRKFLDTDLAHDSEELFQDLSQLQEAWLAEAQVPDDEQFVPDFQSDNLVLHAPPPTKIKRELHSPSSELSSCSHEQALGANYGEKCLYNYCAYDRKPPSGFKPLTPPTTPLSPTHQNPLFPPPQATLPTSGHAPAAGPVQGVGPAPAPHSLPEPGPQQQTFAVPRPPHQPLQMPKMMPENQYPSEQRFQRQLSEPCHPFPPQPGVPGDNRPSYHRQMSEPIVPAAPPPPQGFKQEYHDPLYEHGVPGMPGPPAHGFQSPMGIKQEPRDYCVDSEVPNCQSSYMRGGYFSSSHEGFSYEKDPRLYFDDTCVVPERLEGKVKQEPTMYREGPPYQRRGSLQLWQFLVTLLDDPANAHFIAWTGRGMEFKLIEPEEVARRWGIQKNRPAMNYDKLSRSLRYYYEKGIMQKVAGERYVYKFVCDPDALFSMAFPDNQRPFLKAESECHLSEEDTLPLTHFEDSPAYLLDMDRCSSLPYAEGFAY
Chain of SPIB (Q01892 whole entry): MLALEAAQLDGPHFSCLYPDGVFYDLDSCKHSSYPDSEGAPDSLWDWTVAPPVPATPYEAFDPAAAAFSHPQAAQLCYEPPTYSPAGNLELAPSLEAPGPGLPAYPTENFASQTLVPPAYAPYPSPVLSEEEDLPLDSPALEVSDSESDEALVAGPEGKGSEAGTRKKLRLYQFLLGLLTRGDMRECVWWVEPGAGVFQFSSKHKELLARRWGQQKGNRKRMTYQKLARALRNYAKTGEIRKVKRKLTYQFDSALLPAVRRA
Chain of CRX (O43186 whole entry): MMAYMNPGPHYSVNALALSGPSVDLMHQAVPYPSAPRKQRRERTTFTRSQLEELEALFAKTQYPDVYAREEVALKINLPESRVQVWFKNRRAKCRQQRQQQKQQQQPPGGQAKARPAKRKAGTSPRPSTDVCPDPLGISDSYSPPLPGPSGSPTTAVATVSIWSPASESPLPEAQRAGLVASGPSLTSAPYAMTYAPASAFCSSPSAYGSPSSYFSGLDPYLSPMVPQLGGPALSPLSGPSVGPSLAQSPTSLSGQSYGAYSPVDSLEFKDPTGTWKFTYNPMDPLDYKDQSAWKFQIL

TATCAC
binding signal [1]: 1.33 fold enrichment (6-mer frequency, TF over GST control) | binding signal [2]: 1.25 fold enrichment (6-mer frequency, TF over GST control) | binding signal [3]: 1.04 fold enrichment (6-mer frequency, TF over GST control) | binding signal [4]: 1.17 fold enrichment (6-mer frequency, TF over GST control) | binding signal [5]: 1.3 fold enrichment (6-mer frequency, TF over GST control) | binding signal [6]: 1.19 fold enrichment (6-mer frequency, TF over GST control) | binding signal [7]: 1.28 fold enrichment (6-mer frequency, TF over GST control) | binding signal [8]: 1.22 fold enrichment (6-mer frequency, TF over GST control) | binding signal [9]: 1.23 fold enrichment (6-mer frequency, TF over GST control) | binding signal [10]: 1.21 fold enrichment (6-mer frequency, TF over GST control) | binding signal [11]: 1.24 fold enrichment (6-mer frequency, TF over GST control) | binding signal [12]: 1.14 fold enrichment (6-mer frequency, TF over GST control) | binding signal [13]: 1.17 fold enrichment (6-mer frequency, TF over GST control) | binding signal [14]: 1.24 fold enrichment (6-mer frequency, TF over GST control) | binding signal [15]: 1.18 fold enrichment (6-mer frequency, TF over GST control) | binding signal [16]: 1.34 fold enrichment (6-mer frequency, TF over GST control) | binding signal [17]: 1.25 fold enrichment (6-mer frequency, TF over GST control) | binding signal [18]: 1.35 fold enrichment (6-mer frequency, TF over GST control) | binding signal [19]: 1.17 fold enrichment (6-mer frequency, TF over GST control)
